According to PubChem BioAssay (NCATS):
Records with an inconclusive call do not appear. Entries that show only a call come without a potency. Active and inactive are the calls of the source. Calls come from the whole dose curve; as a rule, active = well fitted cell-killing curve with a large enough effect; inconclusive = small, poorly fitted or top-dose-only effect, or effect the other way; inactive = flat fitted curve, though single readings scatter.

tested on: SKOV3; assay: Primary qHTS to identify gynecologic anti-cancer compounds using libraries of approved drugs and bioactive compounds (AID 1345084); conditions: Gynecologic cancer cell panel viability, ATPlite luminescence, 48 h; series mostly up to 57.5 µM; note: nearly all actives have a fitted effect of over 55% in size
Summary of the method: (§1)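 Five-point cytotoxicity, 48 h drug exposure at 37 C, 5% CO2, on cells seeded 16 h beforehand. ATP content read by ATPlite luminescence.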
Potency is the fitted concentration of half-maximal effect.

Row | Compound | Potency
1 | Cc1cc(C)c(/C=C2\C(=O)Nc3ccccc32)[nH]1 | inactive
2 | COC(=O)[C@H]1[C@H]2C[C@@H]3c4[nH]c5cc(OC)ccc5c4CCN3C[C@H]2C[C@@H](OC(=O)c2cc(OC)c(OC)c(OC)c2)[C@@H]1OC | inactive
3 | CCOC(=O)c1cnc2c(cnn2CC)c1NN=C(C)C | inactive
4 | NC(N)=NC(=O)Cc1c(Cl)cccc1Cl | inactive
5 | COc1ccc([C@@H]2Sc3ccccc3N(CCN(C)C)C(=O)[C@@H]2OC(C)=O)cc1 | inactive
6 | CN(C)CC[C@@H](c1ccc(Br)cc1)c1ccccn1 | inactive
7 | CC(N=C(NC#N)Nc1ccncc1)C(C)(C)C (stereo unspecified) | inactive

tested on: Tov-21-G; assay: as above; conditions: Gynecologic cancer cell panel viability, ATPlite luminescence, 48 h; series mostly up to 57.5 µM
Summary of the method: as §1

Row | Compound | Potency
8 | CC(C)NNC(=O)c1ccncc1 | inactive
9 | CCN(CC)CCNC(=O)c1cc(S(C)(=O)=O)ccc1OC | inactive
10 | c1cnc(N2CCN(Cc3ccc4c(c3)OCO4)CC2)nc1 | inactive
11 | NC1=NCC2c3ccccc3Cc3ccccc3N12 (stereo unspecified) | inactive
12 | CCCCCN(CCCCC)C(=O)C(CCC(=O)O)NC(=O)c1ccc(Cl)c(Cl)c1 (stereo unspecified) | inactive
13 | OCCN1CCN(CCCN2c3ccccc3C=Cc3ccccc32)CC1 | inactive
14 | CN1C(=O)CC[C@H]1c1cccnc1 | inactive
15 | CCC(=O)c1ccc2c(c1)N(CCCN(C)C)c1ccccc1S2 | inactive
16 | C[C@]12CC[C@@H]3c4ccc(O)cc4C[C@@H](CCCCCCCCCS(=O)CCCC(F)(F)C(F)(F)F)[C@H]3[C@@H]1CC[C@@H]2O (stereo partly specified) | inactive
17 | CCCN1C[C@H](CSC)C[C@@H]2c3cccc4[nH]cc(c34)C[C@H]21 | inactive
18 | CC1=NS(=O)(=O)c2cc(Cl)ccc2N1 | inactive
19 | O=C(O)CN(CCN(CC(=O)O)CC(=O)O)CCN(CC(=O)O)CC(=O)O | inactive
20 | c1cc(CN2CCCCC2)cc(OCCCNc2nc3ccccc3s2)c1 | inactive
21 | C[C@H](CS)C(=O)N1CCC[C@H]1C(=O)O | inactive
22 | CCc1cccc(N(C)C(N)=Nc2cccc3ccccc23)c1 | inactive
23 | CCc1c(C)[nH]c2c1C(=O)C(CN1CCOCC1)CC2 (stereo unspecified) | inactive
24 | CNCCCN1c2ccccc2CCc2ccccc21 | inactive
25 | Cc1ccc(/C(=C\CN2CCCC2)c2ccccn2)cc1 | inactive

Row | Compound | Potency
26 | NC(N)=N/N=C/c1c(Cl)cccc1Cl | inactive
27 | CC[N+](C)(C)c1cccc(O)c1 | inactive
28 | Cc1ccc(Cl)c(Nc2ccccc2C(=O)O)c1Cl | inactive
29 | CN1C[C@H](C(=O)N[C@]2(C)O[C@@]3(O)[C@@H]4CCCN4C(=O)[C@H](Cc4ccccc4)N3C2=O)C[C@@H]2c3cccc4[nH]cc(c34)C[C@H]21 | inactive
30 | O=C(CCCN1CCC(O)(c2cccc(C(F)(F)F)c2)CC1)c1ccc(F)cc1 | inactive
31 | C[n+]1cc2c3c(ccc2c2ccc4cc5c(cc4c21)OCO5)OCO3 | 7.94 µM (active)
32 | CCCN(CCC)C(=O)C(CCC(=O)O)NC(=O)c1ccccc1 (stereo unspecified) | inactive
33 | CC1=C(C)C(=O)C(CCCCC#CCCCC#CCO)=C(C)C1=O | inactive
34 | Cc1cc(C)c(/C=C2\C(=O)Nc3ccccc32)[nH]1 | inactive
35 | COC(=O)[C@H]1[C@H]2C[C@@H]3c4[nH]c5cc(OC)ccc5c4CCN3C[C@H]2C[C@@H](OC(=O)c2cc(OC)c(OC)c(OC)c2)[C@@H]1OC | inactive
36 | CCN(CC)CCCN(c1ccccc1)C1Cc2ccccc2C1 | inactive
37 | CCOC(=O)c1cnc2c(cnn2CC)c1NN=C(C)C | inactive
38 | COCC(=O)O[C@]1(CCN(C)CCCc2nc3ccccc3[nH]2)CCc2cc(F)ccc2[C@@H]1C(C)C | inactive
39 | NC(N)=NC(=O)Cc1c(Cl)cccc1Cl | inactive
40 | COc1ccc([C@@H]2Sc3ccccc3N(CCN(C)C)C(=O)[C@@H]2OC(C)=O)cc1 | inactive
41 | CC(C)(C)c1ccc(C(=O)CCCN2CCC(OC(c3ccccc3)c3ccccc3)CC2)cc1 | inactive
42 | CN(C)CC[C@@H](c1ccc(Br)cc1)c1ccccn1 | inactive
43 | CC(N=C(NC#N)Nc1ccncc1)C(C)(C)C (stereo unspecified) | inactive

tested on: Tov112D; assay: as above; conditions: Gynecologic cancer cell panel viability, ATPlite luminescence, 48 h; series mostly up to 57.5 µM
Summary of the method: as §1

Row | Compound | Potency
44 | CC(C)NNC(=O)c1ccncc1 | inactive
45 | CCN(CC)CCNC(=O)c1cc(S(C)(=O)=O)ccc1OC | inactive
46 | c1cnc(N2CCN(Cc3ccc4c(c3)OCO4)CC2)nc1 | inactive
47 | CCCCCN(CCCCC)C(=O)C(CCC(=O)O)NC(=O)c1ccc(Cl)c(Cl)c1 (stereo unspecified) | inactive
48 | OCCN1CCN(CCCN2c3ccccc3C=Cc3ccccc32)CC1 | inactive
49 | CN1C(=O)CC[C@H]1c1cccnc1 | inactive
50 | CCC(=O)c1ccc2c(c1)N(CCCN(C)C)c1ccccc1S2 | inactive
51 | C[C@]12CC[C@@H]3c4ccc(O)cc4C[C@@H](CCCCCCCCCS(=O)CCCC(F)(F)C(F)(F)F)[C@H]3[C@@H]1CC[C@@H]2O (stereo partly specified) | inactive
52 | CCCN1C[C@H](CSC)C[C@@H]2c3cccc4[nH]cc(c34)C[C@H]21 | inactive
53 | CC1=NS(=O)(=O)c2cc(Cl)ccc2N1 | inactive
54 | O=C(O)CN(CCN(CC(=O)O)CC(=O)O)CCN(CC(=O)O)CC(=O)O | inactive
55 | c1cc(CN2CCCCC2)cc(OCCCNc2nc3ccccc3s2)c1 | inactive
56 | C[C@H](CS)C(=O)N1CCC[C@H]1C(=O)O | inactive
57 | CCc1c(C)[nH]c2c1C(=O)C(CN1CCOCC1)CC2 (stereo unspecified) | inactive
58 | Cc1ccc(/C(=C\CN2CCCC2)c2ccccn2)cc1 | inactive
59 | NC(N)=N/N=C/c1c(Cl)cccc1Cl | inactive
60 | CC[N+](C)(C)c1cccc(O)c1 | inactive

Row | Compound | Potency
61 | Cc1ccc(Cl)c(Nc2ccccc2C(=O)O)c1Cl | inactive
62 | CN1C[C@H](C(=O)N[C@]2(C)O[C@@]3(O)[C@@H]4CCCN4C(=O)[C@H](Cc4ccccc4)N3C2=O)C[C@@H]2c3cccc4[nH]cc(c34)C[C@H]21 | inactive
63 | O=C(CCCN1CCC(O)(c2cccc(C(F)(F)F)c2)CC1)c1ccc(F)cc1 | inactive
64 | C[n+]1cc2c3c(ccc2c2ccc4cc5c(cc4c21)OCO5)OCO3 | 10 µM (active)
65 | CCCN(CCC)C(=O)C(CCC(=O)O)NC(=O)c1ccccc1 (stereo unspecified) | inactive
66 | CC1=C(C)C(=O)C(CCCCC#CCCCC#CCO)=C(C)C1=O | inactive
67 | Cc1cc(C)c(/C=C2\C(=O)Nc3ccccc32)[nH]1 | inactive
68 | COC(=O)[C@H]1[C@H]2C[C@@H]3c4[nH]c5cc(OC)ccc5c4CCN3C[C@H]2C[C@@H](OC(=O)c2cc(OC)c(OC)c(OC)c2)[C@@H]1OC | inactive
69 | CCN(CC)CCCN(c1ccccc1)C1Cc2ccccc2C1 | inactive
70 | CCOC(=O)c1cnc2c(cnn2CC)c1NN=C(C)C | inactive
71 | COCC(=O)O[C@]1(CCN(C)CCCc2nc3ccccc3[nH]2)CCc2cc(F)ccc2[C@@H]1C(C)C | inactive
72 | NC(N)=NC(=O)Cc1c(Cl)cccc1Cl | inactive
73 | COc1ccc([C@@H]2Sc3ccccc3N(CCN(C)C)C(=O)[C@@H]2OC(C)=O)cc1 | inactive
74 | CC(C)(C)c1ccc(C(=O)CCCN2CCC(OC(c3ccccc3)c3ccccc3)CC2)cc1 | inactive
75 | CN(C)CC[C@@H](c1ccc(Br)cc1)c1ccccn1 | inactive
76 | CC(N=C(NC#N)Nc1ccncc1)C(C)(C)C (stereo unspecified) | inactive
